# Assay outcomes as filed in PubChem BioAssay.
# Sm TGR inh – S. mansoni TGR enzyme inhibition; purified TGR, DTNB reduction, TNB absorbance 405 nm; Q962Y6; 360,000 compounds, 3% hits; Potency, µM (highest dose often 114 µM), for the others: at the top dose activity change, negative = inhibition, most hits filed as inhibitors; further: nearly all actives have a fitted effect of over 60% in size
#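 TGR 20 nM + NADPH 100 uM (dispensed conc.), cpd preinc 15 min RT; start with NADPH (500 uM addition) then DTNB (15 mM addition). Kinetic TNB absorbance, 405 nm filter. Four-parameter Hill fit across titration.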
# RE007 growth inh – less growth of the S. pombe RE007 Vpr strain | 360,000 compounds, 0.21% hits | Potency, µM (highest dose often 92.2 µM), for inactives: at the top dose activity change, negative = less growth, most hits filed as inhibitors | S. pombe RE007 Vpr strain, BacTiter-Glo ATP luminescence, 24 h | AID 651644; active means well fitted falling curve with a large enough effect; inconclusive means small, poorly fitted or top-dose-only effect; inactive means no such curve, though single readings can be large or run the other way; further: nearly all actives have a fitted effect of over 50% in size
#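 Fission yeast RE007 carrying one integrated HIV-1 vpr copy, seeded at OD 0.01 in PMG+AL medium with 23 nL pinned compound. Grown 24 h at 30 degrees; viability read by BacTiter-Glo luminescence after 5 min.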
# FMDV antiviral – antivirals against foot and mouth disease virus. Potency, µM (series often up to 57.9 µM), for inactives: at the top dose activity change, negative = inhibition, usual class: inhibitors. AID 1159524. 410,000 compounds, 1.2% hits. FMDV antiviral cell-based qHTS; calls by dose curve; tested in HEK293T cells; further: read-out not given here; nearly all actives have a fitted effect of over 45% in size
# TbPYK inhibitor – inhibitors of Trypanosoma brucei pyruvate kinase; Potency, µM (series often up to 76.8 µM), without a hit: at the highest dose activity, negative = inhibition, actives largely listed as inhibitors; TbPYK enzyme, Kinase-Glo Plus ATP luminescence, 45 min; 410,000 compounds, 0.12% hits; AID 624173; Q57TT1; further: nearly all actives have a fitted effect of over 50% in size
#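 Enzyme and substrate buffer are dispensed first and compound is pin-transferred. ADP at 130 uM final then starts the reaction, which runs 45 min at room temperature. Detection reagent is added for 10 min before luminescence is imaged.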
# An asterisk follows results filed as active; ? = inconclusive; / = no result shown; [ ] = remark or other dose. The list is not random: actives were taken first. Their share in the collection is about 3.7%. Unless noted, the call rests on the fitted dose curve; in most records, active means well fitted curve in the direction sought with a large enough effect; inconclusive means small, poorly fitted or top-dose-only effect, or another doubt; inactive means no such curve, though single readings can be large; an effect the other way counts as inactive or inconclusive. On the % scale 0 is the no-effect control and ±100 the full control effect; potency means the concentration at half of the fitted maximal effect.
SMILES,Sm TGR inh,RE007 growth inh,FMDV antiviral,TbPYK inhibitor
Fc1cc(Br)ccc1NC(=S)Nc1ccccc1,28.2µM*,/,21.3%,-4.4%
COC(=O)c1sc(NC(=O)c2ccoc2C)nc1C,0.8%,-1.4%,42.6%,-1.2%
COc1ccc(CCNc2ncnc3sccc23)cc1OC,7.1%,-5.3%,28.2µM*,-2.7%
Cc1cccc(C(=O)NC2CCN(C(=O)Nc3ccccc3C)CC2)c1,14.2%,10.2%,-16.0%,4.8%
O=C(CCCCCn1c(=O)[nH]c2ccccc2c1=O)N1CCN(c2cccc(C(F)(F)F)c2)CC1,5.5%,/,-11.9%,-2.7%
Cc1cc(Oc2nc3ccccn3c(=O)c2/C=C(\C#N)C(=O)NC2CCS(=O)(=O)C2)ccc1Cl (stereo not drawn),-8.8%,-12.5%,?,-7.5%
O=S(=O)(c1ccc(F)cc1)c1nc(-c2ccc(F)cc2)oc1NCCN1CCOCC1,-35.4%,-27.2%,-18.9%,0.7%
O=C(Nc1ccc(Br)cc1)Nc1ccccc1F,4.0%,-7.4%,5.4%,1.8%
O=C(CC1Sc2ncnn2C1=O)Nc1ccccc1 (stereo not drawn),0.501µM*,-15.2%,-3.2%,-13.9%
CCOC(=O)C1CCN(C(c2cccc(F)c2)c2c(O)cc(C)n(Cc3ccco3)c2=O)CC1 (stereo not drawn),10µM*,/,-24.6%,3.3%
CCCN=C1N/C(=C\c2ccco2)C(=O)N1c1ccccc1,39.8µM*,-19.8%,-0.4%,-4.3%
Cc1cn2c(=O)cc(COC(=O)c3ccc(NC(=O)c4ccc(C(C)(C)C)cc4)cc3)nc2s1,0.0%,/,-11.5%,1.2%
COc1cc(/C=C/C(=O)Nc2nc3ccc(S(=O)(=O)N(C)C)cc3s2)cc(OC)c1OC,-4.7%,-13.8%,-6.5%,-4.3%
Cc1ccc(C)c(NC(=O)CSc2nc3c([nH]c4ccccc43)c(=O)n2-c2ccc(F)cc2)c1,6.2%,/,?,3.3%
O=C(C(Cc1ccccc1)N1C(=O)C2C3C=CC(C3)C2C1=O)N1CCCCC1 (stereo not drawn),0.0%,1.9%,4.8%,-10.9%
Cc1ccc2nc(CNC(=O)c3cc(NC(=O)c4ccccc4)cc4ncn(C5CCCC5)c34)cn2c1,/,/,-10.5%,/
COc1ccc(/C(O)=C2/C(=O)C(=O)N(CCN(C)C)C2c2ccc(OC)c(OC)c2)c(C)c1 (stereo not drawn),39.8µM*,3.1%,-14.0%,0.3%
CCOC(=O)N1CCC2(O)CCCCC2C1c1ccc(F)cc1 (stereo not drawn),7.5%,-7.1%,-19.6%,0.0%
O=C1CCc2cc(S(=O)(=O)NCCC(=O)N3CCN(c4cccc(Cl)c4)CC3)ccc2N1,8.7%,-0.5%,15.8µM*,-1.8%
O=C(c1ccco1)C(O)c1ccco1 (stereo not drawn),20µM*,/,-4.4%,2.8%
CC1CC(C)CN(C(=O)CCNS(=O)(=O)c2ccc3c(c2)CCC(=O)N3)C1 (stereo not drawn),-0.7%,2.6%,-1.4%,-24.4%
COc1cccc(-n2nnnc2SCC(=O)NCc2ccco2)c1,50.1µM*,2.6%,-0.2%,-0.9%
CC(=O)Nc1ccccc1OCC(=O)c1cc(C)n(Cc2cccs2)c1C,7.6%,6.3%,?,4.1%
COC(=O)C1=C(C)NC(=O)/C1=C\c1cc(C)n(-c2cc(C)cc(C)c2)c1C,?,10µM*,-18.8%,-18.7%
NC(=O)c1c(NC(NC(=O)c2ccco2)C(=O)c2ccc(Cl)cc2)sc2c1CCCC2 (stereo not drawn),31.6µM*,4.0%,/,-10.6%
SMILES,Sm TGR inh,RE007 growth inh,FMDV antiviral,TbPYK inhibitor
CCc1ccc(N2C(=O)CC(N3CCC(C(=O)OC)CC3)C2=O)cc1 (stereo not drawn),56.2µM*,10µM*,-15.0%,1.0%
Cn1c(C(=O)N2CCN(c3ncccn3)CC2)cc2c(=O)n(C)c3ccccc3c21,?,-8.1%,-23.4%,-3.9%
C#CCSc1nncn1C(=O)/C=C/c1ccccc1,70.8µM*,-11.7%,/,-2.3%
CC(=O)NC1=NC(=O)/C(=C/c2cn(C(C)=O)nc2-c2ccccc2)S1,-2.7%,6.7%,-11.5%,7.08µM*
O=C(CSc1nnc2ccc(-c3ccco3)nn12)Nc1ccccc1F,11.2µM*,-8.3%,-5.3%,0.4%
COc1cc(-c2cnc3ccccc3c2)cc2c1OCCN(C(=O)CCC(=O)c1ccc(F)cc1)C2,/,/,-12.4%,/
O=c1/c(=C\c2cccn2-c2ccccc2)sc2nc3ccccc3n12,-7.9%,1.0%,7.3%,-5.8%
CCS(=O)(=O)c1ccccc1C(=O)Nc1ccc(-c2nc3ccccc3s2)cc1,8.8%,/,2.8%,-0.4%
CCN(CC)c1ccc(-c2nc(-c3ccncc3)no2)cc1[N+](=O)[O-],-4.2%,/,13.9%,-1.0%
CN(CCC1CCOCC1)C(=O)CC1C(=O)NCCN1Cc1ccoc1 (stereo not drawn),?,1.3%,1.7%,0.0%
C=CCN1CC[C@]23c4c5ccc(O)c4OC2C(=O)CC[C@@]3(O)C1C5 (stereo partly drawn),39.8µM*,2.4%,-16.7%,-0.5%
O=C1/C(=C\c2ccco2)SC(=S)N1c1ccccc1,?,-11.1%,-1.5%,3.8%
Cc1cc(C(=O)COC(=O)c2cc(O)c3ccccc3c2O)c(C)n1CC1CCCO1 (stereo not drawn),20µM*,-15.8%,-27.8%,?
COC(=O)c1cc(=O)n(CCc2ccc(OC)c(OC)c2)c(=Nc2ccc(F)c(Cl)c2)s1,-24.2%,-20.5%,28.2µM*,-1.0%
O=C1NCCCC2c3c(cc(Br)c(O)c3Br)OC12N1CCCCC1 (stereo not drawn),22.4µM*,-16.3%,9.1%,0.7%
CCc1c(C#N)c(SCCC(=O)Nc2cccc(OC)c2)nc2c1C(=O)CC(C)(C)C2,2.2%,1.3%,-21.5%,-0.6%
COCCN1CCn2c(nc3cc(NC(=O)Cn4nc(C)c5ccccc5c4=O)ccc32)C1,25.1µM*,10.5%,-8.6%,-5.3%
O=C(Cc1c[nH]c2ccccc12)N1CCC(n2c(C3CCCO3)nc3cc(C(F)(F)F)ccc32)CC1 (stereo not drawn),/,/,-5.8%,/
Cc1ccccc1CS(=O)(=O)Cc1ccc(C(=O)NCc2ccco2)o1,56.2µM*,-17.1%,-26.4%,8.3%
O=C(NCc1c(-n2cccc2)sc2c1CCCC2)Nc1cccc(C(F)(F)F)c1,8.1%,/,?,-1.4%
CC(C)(C)C(=O)Nc1ccc(N=Nc2ccccc2)cc1,10.0%,-14.8%,17.8µM*,5.3%
N=C(N)SCc1cn(-c2ccccc2)nc1-c1ccc(Br)cc1,63.5%,-25.5%,20µM*,-11.2%
c1ccc(-c2cn3c4c(sc3n2)CCCC4)cc1,5.8%,25.1µM*,-52.0%,-7.6%
Cc1ccc(NC(=O)Cn2c(=O)oc3cc(S(=O)(=O)N4CCCCC4)ccc32)c(Cl)c1,1.8%,/,?,0.2%
CCOc1ccc(-n2c(=O)c3c4c(sc3n(CC(=O)NC(C)CC)c2=O)CCCC4)cc1 (stereo not drawn),7.2%,/,6.0%,1.6%
O=C(NCCc1c[nH]c2ccccc12)/C(=C\c1cccnc1)NC(=O)c1ccccc1Br,-7.5%,2.2%,3.55µM*,2.9%
CCOC(=O)C1=C(CC)OC(N)=C(C#N)C1c1cc(OC)ccc1OC (stereo not drawn),-1.0%,-4.6%,-15.1%,-9.9%
O=C(Nc1cccc(-c2nc3cccnc3s2)c1)c1cccc(Br)c1,-33.2%,/,-13.3%,-20.3%
Cc1cc(-c2csc(NC(=O)c3ccc(=O)[nH]c3)n2)c(C)n1Cc1ccco1,44.7µM*,-14.8%,-25.1%,-21.6%
